# Screening data from PubChem.
# Rab9 promoter act: activators of Rab9 promoter | Potency, µM (series often up to 9.22 µM), without a hit: at the highest dose activation, negative = inhibition, most hits filed as activators | 2.8% of 320,000 active | Huh7 Rab9 promoter-luciferase reporter, luminescence, 24 h; also: % of control where 0% means no effect; nearly all actives have a fitted effect of over 60% in size
#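 Quantitative HTS format; Huh7 Rab9-luciferase reporter cells (1500/well) receive compound 2 h post-plating, incubate 24 h at 37 °C, then get luciferase reagent for 10 min before luminescence reading.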
# NPC1 prom act: NPC1 promoter activation. Huh7 NPC1 promoter luciferase reporter, 24 h. Potency, µM (doses to about 9.22 µM), for the others: at the highest dose activation, usual class: activators. 2.4% of 320,000 active. AID 485313; also: % of control where 0% means no effect; nearly all actives have a fitted effect of over 60% in size
#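 Compounds in DMSO were transferred onto Huh7 NPC1-luciferase reporter cells pre-incubated 2 h; after 24 h at 37 °C, Amplite reagent was dispensed and luminescence recorded 10 min later.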
# SMN2 splice enh: enhancers of SMN2 splice variant expression; HEK293 SMN2-luciferase splicing reporter, luminescence, 30-36 h; Potency, µM (doses to about 46.1 µM), without a hit: at the highest dose activity change, positive = activation, actives largely listed as activators; 2.8% of 210,000 active; AID 1458; also: % of control where 0% means no effect; nearly all actives have a fitted effect of over 55% in size
#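 HEK293 cells carry an SMN2 […]–luciferase reporter in which exon 7 inclusion puts luciferase in frame. Cells were plated 10-12 h before compound addition, then incubated 30-36 h at 37C. ONE-Glo luminescence was read; sodium butyrate at 4.5 mM final served as control.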
# ELG1 genotox: inducers of genotoxicity in HEK293T ELG1-luciferase cells; Potency, µM (top dose mostly 46 µM), inactives show top-dose activity change, positive = activation, most hits filed as activators; HEK293T ELG1-luciferase reporter, luminescence, 16 h; 1.3% of 330,000 active; also: % of control where 0% means no effect; nearly all actives have a fitted effect of over 60% in size
#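 16 hr compound incubation (37 °C, 5% CO2) of HEK293T cells carrying luciferase-tagged ELG1; luciferase then measured by ONE-Glo luminescence after 30 min at RT.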
# Luc counter: counter-screen: inhibitors of Kinase-Glo firefly luciferase. Potency, µM (top dose mostly 38.3 µM), inactives show at the top dose activity change, negative = inhibition, most hits filed as inhibitors. Kinase-Glo luciferase, ATP luminescence, 8 min. 0.28% of 200,000 active; also: % is scaled to controls: 0 for no effect and ±100 for the full control effect; nearly all actives have a fitted effect of over 60% in size
#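 Kinase-Glo luciferase light output from ATP and luciferin was measured with 10 uM ATP, within the enzyme's linear range. Buffer: 50 mM imidazole pH 7.2, 50 mM KCl, 7 mM MgCl2, 0.01% Tween 20, 0.05% BSA; luminescence read after 8 min at ambient temperature.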
# FLuc counter: counter-screen for miR-21 project: firefly luciferase inhibitors or activators | P08659 | purified FLuc, Km substrates, luminescence inhibition | Potency, µM (doses to about 57.5 µM), inactives show at the top dose activity change, negative = inhibition, actives largely listed as inhibitors | 6.9% of 360,000 active;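 also: plate controls were vehicle for no effect and reference inhibitor for full effect; nearly all actives have a fitted effect of over 55% in size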
# Target sequence (P08659 whole entry, looked up): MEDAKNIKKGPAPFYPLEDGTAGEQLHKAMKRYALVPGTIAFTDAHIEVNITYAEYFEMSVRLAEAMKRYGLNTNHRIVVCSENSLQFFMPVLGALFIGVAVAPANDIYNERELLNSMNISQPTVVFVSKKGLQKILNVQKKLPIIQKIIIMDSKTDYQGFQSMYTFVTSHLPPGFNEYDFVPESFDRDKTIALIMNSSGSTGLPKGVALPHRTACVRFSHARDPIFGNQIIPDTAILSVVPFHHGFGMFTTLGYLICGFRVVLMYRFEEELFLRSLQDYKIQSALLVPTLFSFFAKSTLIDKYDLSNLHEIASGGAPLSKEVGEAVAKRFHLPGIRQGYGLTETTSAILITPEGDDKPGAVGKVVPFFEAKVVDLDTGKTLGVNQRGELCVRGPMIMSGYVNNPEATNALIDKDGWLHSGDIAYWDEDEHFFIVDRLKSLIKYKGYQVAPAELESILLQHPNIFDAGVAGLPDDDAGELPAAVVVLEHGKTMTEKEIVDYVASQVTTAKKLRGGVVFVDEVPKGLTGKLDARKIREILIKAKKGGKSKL
#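 Purified P. pyralis luciferase (10nM final) with 10uM D-luciferin and 10uM ATP (Km levels) in 50mM Tris acetate pH 7.5, 10mM Mg acetate, 0.01% Tween-20, 0.05% BSA; qHTS 6-point titration, ~60 µM downward; luminescence read.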
# * = called active by the depositor; ? = inconclusive; nt = no result given; [ ] = dose if it differs, or a comment. Rows were chosen to be rich in hits. Some 7.3% of all compounds tested hit in one or more screens of this group. Calls follow the shape of the dose curve; as a rule, active = well fitted curve in the direction sought with a large enough effect; inconclusive = small, poorly fitted or top-dose-only effect, or another doubt; inactive = no such curve, though single readings can be large; an effect the other way counts as inactive or inconclusive. Potency is read from the fitted curve at half-maximal effect.
SMILES,Rab9 promoter act,NPC1 prom act,SMN2 splice enh,ELG1 genotox,Luc counter,FLuc counter
CCOc1ccc2ccccc2c1/C=N/NC(=O)CNC(=O)c1ccccc1O,-1%,1%,nt,-8%,nt,-3%
CC(=O)Nc1nnc(SCC(=O)N2C(C)CCCC2C)s1 (configuration not stated),-3%,-2%,nt,5%,nt,0%
Cc1ccc([N+](=O)[O-])cc1NC(=O)c1ccc(C(C)(C)C)cc1,0%,-4%,8%,-10%,-1%,?
Cc1ccc(NC(=O)/C(C#N)=C/c2ccc(C)o2)cc1,nt,nt,7.1µM*,nt,nt,1.9µM*
CC(C)c1ccc(Nc2ncnc3onc(-c4ccc(F)cc4)c23)cc1,nt,nt,nt,nt,nt,-9%
O=C1NC(=S)S/C1=C\c1ccc2ccccc2c1,?,30%,nt,12%,nt,9.5µM*
Cc1cc(NC(=O)c2ccccc2[N+](=O)[O-])ccc1Br,?,28%,26%,?,2%,17µM*
Cc1cc([C@](C)(N)C(=O)O)ccc1P(=O)(O)O,nt,nt,nt,nt,-1%,nt
CC(C)C(=O)Nc1ccc(-c2csc(-c3ccccc3)n2)cc1,?,2.2µM*,?,22%,-4%,?
N#C/C(=N\Nc1ccc([N+](=O)[O-])cc1)C(=N)N1CCOCC1,2.8µM*,?,nt,?,nt,?
COc1ccccc1C1C=C(c2ccc(Cl)cc2)Nc2nc(-c3ccc(Cl)cc3)nn21 (configuration not stated),nt,nt,-29%,nt,nt,-8%
COc1ccc(C(C(=O)NCc2ccccc2)N(C(=O)Cn2nnc3ccccc32)c2ccc(OC)cc2)cc1 (configuration not stated),nt,nt,9%,nt,nt,1%
Cc1cc2ccccc2n1CCNC(=O)c1ccccc1,?,?,-54%,5%,-8%,21µM*
CC(=O)c1cccc(Nc2nc(=O)c3cccnc3s2)c1,1%,2%,-7%,?,9%,?
Cc1nc2ccccc2c2oc(C(=O)Nc3ccc(C(C)C)cc3)cc12,-3%,-9%,-42%,-4%,1%,-11%
Cc1cccc(-c2nn3c(=O)cc(CN4CCN(S(=O)(=O)c5ccc(Cl)cc5)CC4)nc3s2)c1,nt,nt,nt,nt,nt,-9%
COc1ccc(N=Cc2c(O)c3ccccc3oc2=O)cc1,4%,0%,9%,16%,?,0.76µM*
CC1=NN(c2ccccc2)C(=O)C1/C=C1/NC(=S)NC1=O (configuration not stated),10%,1%,nt,-1%,nt,17µM*
COc1cccc(Cn2c(CNC(=O)CCc3ccccc3)nc3cccnc32)c1,nt,nt,nt,nt,nt,1%
c1ccc2sc(NN=C3CCCCCC3)nc2c1,0.22µM*,0.35µM*,4.5µM*,0.46µM*,-11%,0.34µM*
O=C(Nc1ccc2oc(-c3cccnc3)nc2c1)c1ccc(-c2cccc(OC(F)(F)F)c2)o1,nt,nt,-17%,nt,nt,-3%
O=C(CCS(=O)(=O)c1ccc(Br)cc1)N1CCN(c2ccccc2)CC1,-3%,-1%,5%,-1%,-1%,1%
Cc1ccccc1CNC(=O)c1cnc2sc(N3CCOCC3)nn2c1=O,nt,nt,nt,nt,nt,2%
COc1ccc2nc(NC(=O)c3ccccc3O)sc2c1,0.79µM*,1.3µM*,nt,?,nt,0.13µM*
O=C(Nc1cccc(F)c1)N1CCCC2(CCN(C(=O)c3cc(C(F)(F)F)cc(C(F)(F)F)c3)CC2)C1,nt,nt,-5%,nt,-7%,nt
SMILES,Rab9 promoter act,NPC1 prom act,SMN2 splice enh,ELG1 genotox,Luc counter,FLuc counter
COc1ccc(-c2cc(C(F)(F)F)nc(SCCC(=O)Nc3ccc(O)cc3)n2)cc1,nt,nt,-4%,nt,nt,0%
O=C(N/N=C\c1ccncc1)c1ccccc1O,-1%,13%,25%,-5%,-3%,9.5µM*
COc1ccc(NC(=O)Nc2ccc3c(c2)N(C)C(=O)CS3)cc1OC,-3%,3%,17%,-4%,2%,?
CN(C)/C=N/S(=O)(=O)c1cccn1-c1ncc(C(F)(F)F)cc1Cl,-10%,-6%,12%,16%,2%,-1%
O=C(N/N=C/C(Br)=C/c1ccccc1)c1ccncc1,2%,-2%,nt,12%,nt,24µM*
CC1(C)CC(=O)c2c(oc3c(Cl)cc(NS(=O)(=O)c4ccc(Cl)cc4)cc23)C1,nt,nt,-1%,nt,nt,-6%
N/C(=N\OC(=O)c1ccccc1F)c1cccc([N+](=O)[O-])c1,2.8µM*,2.8µM*,nt,?,nt,3.4µM*
CCOc1ccc(-n2nc(CO)c(C(=O)NCc3cccs3)n2)cc1,nt,nt,-10%,nt,nt,19µM*
Cn1cccc1/C=C1\SC(=Nc2cccc(O)c2)NC1=O,?,12%,nt,?,nt,12µM*
CCCn1c(=S)[nH]c2ccccc2c1=O,-10%,-9%,2%,-2%,-2%,13µM*
Cc1ccccc1OCC(=O)OCc1cc(=O)n2nc(C3CCCCC3)sc2n1,nt,nt,nt,nt,nt,-3%
Cc1cc(C)n(-c2cc(C(C)(C)C)nc3c(-c4ccccc4)cnn23)n1,2.8µM*,2.5µM*,nt,?,nt,1.9µM*
O=c1oc(Nc2cccc(F)c2)nc2ccccc12,2.2µM*,2.2µM*,?,18µM*,0%,?
CC(=O)OCC(=O)N1N=C(c2ccc3ccccc3c2)CC1c1ccccc1 (configuration not stated),3.2µM*,?,22%,8%,3%,-11%
Cc1ccc(OC(=O)c2cccc(S(=O)(=O)N3CCCC3)c2)c(-n2nc3ccccc3n2)c1,4µM*,3.5µM*,11µM*,?,0%,?
Cc1csc(NC(=O)c2cccc(C)c2C)n1,2.8µM*,3.2µM*,nt,?,nt,15µM*
Cc1cc(C(=O)N2CCc3c([nH]c4ccccc34)C2c2cccc(Cl)c2)nn1C (configuration not stated),-1%,1%,nt,-11%,-1%,-10%
COc1ccc(-n2cc(C(=O)OCc3ccc(F)c(F)c3)c3ccccc3c2=O)cc1,nt,nt,nt,nt,nt,-5%
CC(C)c1nn2c(=O)cc(COC(=O)c3ccc(NC(=O)CCc4ccccc4)cc3)nc2s1,nt,nt,nt,nt,nt,0%
CC(C)NC[C@@H](O)c1ccc(O)c2ncccc12,nt,nt,-6%[9.22 µM],nt,-5%[7.66 µM],nt
O=C(Nc1ccc2c(c1)OCCO2)c1cc2ccccc2o1,0.45µM*,0.89µM*,1.3µM*,?,-22%,1.1µM*
O=c1oc2ccc3ccccc3c2cc1-c1nnc(Nc2ccccc2F)s1,nt,nt,1%,nt,nt,-1%
Cc1c(CC(=O)NCCC(=O)O)c(=O)oc2cc3oc4c(c3cc12)CCCC4,-1%,4%,nt,-17%,nt,17µM*
O=C(CCCN1C(=O)/C(=C/c2ccccc2Cl)SC1=S)NCCCN1CCOCC1,-11%,-13%,nt,-18%,nt,17µM*
CCOc1ccc(N2CC(c3nc4ccccc4n3CCCOc3ccc(OC)cc3)CC2=O)cc1 (configuration not stated),nt,nt,7%,nt,nt,24µM*
